Experimental data reported in PubChem BioAssay AID720540 (National Center for Advancing Translational Sciences (NCATS), 2013).
The campaign covered roughly 1,300 compounds. About 460 (35%) were called active. About 39% were inconclusive and are not listed. The call rests on the fitted dose curve; in most records, active means well fitted inhibition curve with a large enough effect; inconclusive means small, poorly fitted or top-dose-only effect; inactive means flat fitted curve, though single readings scatter. This is one part of the list.

Target: Protein phosphatase EYA2 (Homo sapiens) (UniProt O00167)
Experiment: qHTS for Inhibitors of the Phosphatase Activity of Eya2: Confirmatory Assay for Cherry-picked Compounds; further: nearly all actives have a fitted effect of over 65% in size
Settings: purified EYA2 phosphatase activity, qHTS confirmation; series mostly up to 46.1 µM
In short: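 Eya2 (0.2 uM working solution) preincubated 10 min at room temperature with compound in pH 7.5 HEPES buffer with MgCl2, BSA, DTT. OMFP added (50 uM working solution), 10 min more; fluorescence 485/525 nm, normalized to EGTA and DMSO.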
Potency means the concentration at half of the fitted maximal effect.

Protein phosphatase EYA2 (Homo sapiens), sequence (O00167 whole entry, looked up): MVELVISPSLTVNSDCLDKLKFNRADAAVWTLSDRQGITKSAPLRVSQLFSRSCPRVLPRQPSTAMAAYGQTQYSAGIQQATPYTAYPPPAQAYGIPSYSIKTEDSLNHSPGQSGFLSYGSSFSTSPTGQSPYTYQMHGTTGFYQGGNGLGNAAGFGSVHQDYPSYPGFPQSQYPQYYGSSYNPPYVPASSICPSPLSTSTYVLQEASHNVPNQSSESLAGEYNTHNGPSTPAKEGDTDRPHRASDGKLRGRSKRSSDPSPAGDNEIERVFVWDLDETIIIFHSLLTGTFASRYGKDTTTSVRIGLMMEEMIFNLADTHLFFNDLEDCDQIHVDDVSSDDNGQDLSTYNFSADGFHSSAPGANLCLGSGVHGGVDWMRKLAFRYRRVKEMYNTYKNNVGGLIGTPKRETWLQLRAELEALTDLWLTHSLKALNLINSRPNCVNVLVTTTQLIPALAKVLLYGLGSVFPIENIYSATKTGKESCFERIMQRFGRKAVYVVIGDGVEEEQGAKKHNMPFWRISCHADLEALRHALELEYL

| Structure (SMILES) | Potency |
| --- | --- |
| CCOc1ccc(S(=O)(=O)NCc2ccc(C)cc2)c2cccnc12 | inactive |
| COc1cc(OC)c(NC(=O)CN(C)S(=O)(=O)c2ccc(-c3ccc(=O)[nH]n3)s2)cc1Cl | 4.26 µM (active) |
| Cc1cc(C(=O)c2ccccc2)cc(C)c1O | 1.9 µM (active) |
| CNC(=O)c1cc2c(cn1)[nH]c1ccccc12 | inactive |
| COc1ccc(-c2nnc(NC(=O)c3ccc(S(=O)(=O)N(C)CC4CCCO4)cc3)o2)c(OC)c1 (configuration not stated) | 21.3 µM (active) |
| COc1cc(NC(=O)c2cccs2)c(OC)cc1NC(=O)Cc1ccccc1 | 10.7 µM (active) |
| O=C1C(=O)C(c2ccc(O)cc2O)Oc2cc(O)cc(O)c21 (configuration not stated) | 8.49 µM (active) |
| CCOc1ccc(NC(=O)COc2ccc3c(c2)CCC3)cc1OC | inactive |
| O=C(Nc1ccc(Nc2ccccc2)cc1)c1ccc(Cl)cc1[N+](=O)[O-] | inactive |
| S=C(NCCCc1cnc[nH]1)NCCCN(Cc1ccc(Cl)cc1)c1ccc(-c2ccccc2)cn1 | 16.9 µM (active) |
| CCOc1ccc2[nH]c3nc(SCC(=O)NC4CCCC4)nnc3c2c1 | inactive |
| Cc1c(NC(=O)/C(C#N)=C/c2ccc(-c3cc(Cl)ccc3Cl)o2)c(=O)n(-c2ccccc2)n1C | 7.57 µM (active) |
| Cc1cccc(N2CC(C(=O)OCC(=O)c3ccc(OC(=O)c4cccs4)cc3)CC2=O)c1C (configuration not stated) | 9.53 µM (active) |
| O=C(OCC(=O)c1ccc(Cl)cc1Cl)c1ccccn1 | 19 µM (active) |
| O=C(Oc1ccc(C(=S)N2CCOCC2)cc1)c1cccc([N+](=O)[O-])c1 | 7.57 µM (active) |
| COc1ccccc1-c1noc2c1C(=O)N(Cc1cn(-c3ccc(Cl)cc3)nn1)CC2 | inactive |
| Cc1[nH]c2ccc(C(=O)OC(C)C(=O)N(C)c3ccccc3)cc2c1C (configuration not stated) | inactive |
| CCN1C(=O)/C(=C2/C=Cc3ccccc3N2CC)SC1=S | 3.79 µM (active) |
| CCOC(=O)C1=C(COC(=O)CCOc2ccccc2)NC(=O)NC1C (configuration not stated) | inactive |
| Cc1cc(C)n2nc(SCCOc3ccccc3F)nc2n1 | 15.1 µM (active) |
| CCC(C)Nc1ccc(NC(C)CC)cc1 (configuration not stated) | 0.0953 µM (active) |
| CCc1nnc2c(N(C)C)nc3ccccc3n12 | 15.1 µM (active) |
| CC(C(=O)c1ccc(Br)cc1)[n+]1cccc2ccccc21 (configuration not stated) | inactive |
| CN(C)CCNc1ccc2nnn3c4ccc(O)cc4c(=O)c1c23 | 1.69 µM (active) |
| CCOC(=O)C(C)N1C(=O)S/C(=C\c2ccc(-c3ccccc3C(=O)O)o2)C1=O (configuration not stated) | 19 µM (active) |
| CCc1ccc(NC(=O)COC(=O)c2ccccc2OCC(=O)N(C)C)cc1 | inactive |
| O=c1cc(CSc2ccc(Cl)cc2)nc(-c2ccccn2)[nH]1 | 2.13 µM (active) |
